Data taken from PubChem BioAssay.
For part of these data: Results with a measured potency or affinity are listed apart. Records with an inconclusive call do not appear. Some of the results follow. Activity calls are given as the source filed them.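 How the source made its calls, unless noted: active means a dose-response fit showing signal loss, with half-maximal concentration no higher than twice the top tested dose; inconclusive means flat fit between 30% and 70% signal loss, or poor fit; inactive means the rest.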

Experiments:
[1] = Cryptococcus neoformans growth inhibition, dose response, Alamar Blue, cherry-picks (AID 686998;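 active means falling signal with fitted half-maximal potency no higher than twice the top valid tested dose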)
[2] = inducers of Cryptococcus neoformans cell lysis, dose response, AK release luminescence, cherry-picks (AID 687000;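 active means fitted dose curve reaches 40% lysis signal rise at or below the highest valid concentration tested for that sample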;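 further: luminescent detection of adenylate kinase leaking from lysed yeast; 0% = median neutral control signal and 100% = double that signal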)
[3] = HepG2 cell cytotoxicity, dose response, cytotoxicity control, cherry-picks, set 2 (AID 687002)
[4] = HeLa cell cytotoxicity, dose response, cytotoxicity control, ATP luminescence, cherry-pick samples (AID 687004;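 active means a fitted half-maximal concentration no higher than twice the top valid tested dose, with signal falling as cells die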;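 further: 0% = neutral control median and -100% = staurosporine 10 µM control median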)
[5] = A549 cell cytotoxicity, dose response, cytotoxicity control, plate reader, cherry-pick, antagonist series (AID 743412; call rule not given here;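 further: 0% = neutral control wells and -100% = positive control wells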)
[6] = HepG2 cell cytotoxicity, dose response, cytotoxicity control, plate reader, cherry-pick, antagonist series (AID 743416; call rule not given here;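 further: 0% = neutral control wells and -100% = positive control wells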)
[7] = target: Melanocortin receptor 4 (Homo sapiens) (UniProt P32245); test: MC4R antagonists, dose response, counter-screen for LGR2 antagonist project, cell-based, plate reader, cherry pick (AID 743444; call rule not given here)
[8] = Ring1 mRNA increase in mouse ESCs, confirmation, esBAF inhibitor project, cell-based, mouse ESC, RT-qPCR, cherry-pick (AID 743176;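 active means Ring1 gene expression raised more than 2-fold over untreated cells in both replicates at either tested dose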;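 further: Ring1 transcript normalised to actin housekeeping signal by TaqMan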); details: mouse ESC E14, Ring1 mRNA RT-qPCR fold change, stronger effect = higher value
[9] = Fgf4 mRNA decrease in mouse ESCs, confirmation, esBAF inhibitor project, cell-based, mouse ESC, RT-qPCR, cherry-pick (AID 743177;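 active means Fgf4 expression under 0.8 fold of control in both repeat measurements at one or both tested doses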;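 further: Fgf4 transcript normalised to actin in duplex TaqMan qPCR; cells exposed to compound for 24 h before lysis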); details: mouse ESC E14, Fgf4 mRNA qPCR fold change, stronger effect = lower value
[10] = esBAF inhibition via Bmi1 de-repression, confirmation, cell-based, RT-qPCR, mouse ESC, single point, cherry-pick (AID 743180;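 active means Bmi1 expression fold change above 6 at either tested concentration, seen in replicate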); details: mouse ESC E14, Bmi1 mRNA qPCR fold, stronger effect = higher value
[11] = A549 cell cytotoxicity, cytotoxicity control, plate reader, single point, cherry-pick (AID 743188; call rule not given here); details: at 25 µM
[12] = HepG2 cell cytotoxicity, cytotoxicity control, plate reader, single point, cherry-pick (AID 743189; in the data active means activity change below about -50%); details: at 25 µM, stronger effect = lower value
[13] = HEK293 cell cytotoxicity, cytotoxicity control, plate reader, single point, cherry-pick (AID 743190; in the data active means activity change below about -38%, passing the limit was not always enough); details: at 25 µM

O=C1CCC(C(=O)Nc2ccccc2)N1 (stereo unspecified)
inactive: outcome [1] | outcome [2] | outcome [3] | outcome [4]

O=C(NCCc1ccccc1)[C@H]1[C@H](CO)[C@H]2Cn3c(cccc3=O)[C@@H]1N2C(=O)C1CCC1
inactive: outcome [1] | outcome [2] | outcome [3] | outcome [4]

CC(C)NC(=O)Nc1ccc2c(c1)C(=O)N([C@@H](C)CO)C[C@@H](C)[C@H](CN(C)Cc1ccncc1)OCCCC[C@@H](C)O2
inactive: outcome [1] | outcome [2] | outcome [3] | outcome [4]

C[C@@H]1CCCCO[C@H](CN(C)Cc2ccncc2)[C@@H](C)CN([C@@H](C)CO)C(=O)c2cc(NC(=O)Nc3ccccc3)ccc2O1
inactive: outcome [1] | outcome [2] | outcome [3] | outcome [4]

O=C(NC(=S)Nc1ccc(CN2CCOCC2)cc1)c1ccc([N+](=O)[O-])cc1
inactive: outcome [1] | outcome [2] | outcome [3] | outcome [4]

O=C(CSc1ncnc2c1cnn2-c1ccccc1Cl)N1CCN(C(=O)c2ccco2)CC1
inactive: outcome [1] | outcome [2] | outcome [3] | outcome [4]

COc1ccc(N2CCN(C(=O)CSc3ncnc4c3cnn4-c3ccc(OC)cc3)CC2)cc1
inactive: outcome [1] | outcome [2] | outcome [3] | outcome [4]

CCC(C)(C(=O)NC1CCCCC1)N(C(=O)C1CCC(=O)N1)c1ccc(C)cc1 (stereo unspecified)
inactive: outcome [1] | outcome [2] | outcome [3] | outcome [4]

O=C(Nc1ccc(Cl)c([N+](=O)[O-])c1)c1ccco1
inactive: outcome [1] | outcome [2] | outcome [3] | outcome [4]

CNC[C@H]1Oc2ccc(NC(=O)Cc3cn(C)c4ccccc34)cc2CC(=O)N([C@@H](C)CO)C[C@H]1C
inactive: outcome [1] | outcome [2] | outcome [3] | outcome [4]

COc1ccc(S(=O)(=O)N[C@@H]2C=C[C@@H](CC(=O)N3CCC(Cc4ccccc4)CC3)O[C@H]2CO)cc1
inactive: outcome [1] | outcome [2] | outcome [3] | outcome [4]

Cc1ccc(S(=O)(=O)N[C@@H]2CC[C@H](CCNC(=O)C3CCCC3)O[C@@H]2CO)cc1
inactive: outcome [1] | outcome [2] | outcome [3] | outcome [4]

C/C=C/c1ccc([C@H]2[C@@H](C#N)N(S(=O)(=O)c3cccc(F)c3)[C@H]2CO)cc1
inactive: outcome [1] | outcome [2] | outcome [3] | outcome [4]

C[C@@H]1CN([C@H](C)CO)C(=O)c2cc(-c3ccc(C#N)cc3)cnc2O[C@@H]1CN(C)C(=O)Nc1ccc(F)cc1
inactive: outcome [1] | outcome [2] | outcome [3] | outcome [4]

O=C(Cc1cccs1)N1CCN(c2ccc([N+](=O)[O-])cc2)CC1
inactive: outcome [1] | outcome [2] | outcome [3] | outcome [4]

C/C=C/c1ccc([C@H]2[C@@H](CO)N(C(=O)CC)[C@@H]2CNC(=O)C2CC2)cc1
inactive: outcome [1] | outcome [2] | outcome [3] | outcome [4]

CO[C@@H]1CN(C)C(=O)c2cc(NC(=O)Nc3cccc(F)c3)ccc2OC[C@H](C)N(C)C[C@@H]1C
inactive: outcome [1] | outcome [2] | outcome [3] | outcome [4]

C[C@H]1CN([C@@H](C)CO)C(=O)Cc2cc(NC(=O)Nc3ccccc3)ccc2O[C@H]1CN(C)C(=O)Nc1ccc2c(c1)OCO2
inactive: outcome [1] | outcome [2] | outcome [3] | outcome [4]

C[C@H](CO)N1C[C@H](C)[C@H](CN(C)C(=O)NC2CCCCC2)OCCCC[C@H](C)Oc2ccc(NC(=O)C3CCCCC3)cc2C1=O
inactive: outcome [1] | outcome [2] | outcome [3] | outcome [4]

Cc1ccc(C2=NN(C(=O)c3ccc(Br)o3)C(c3ccc(C)cc3)C2)cc1 (stereo unspecified)
inactive: outcome [1] | outcome [2] | outcome [3] | outcome [4]

COc1ccccc1NC(=O)N[C@@H]1CC[C@@H](CCn2cc(C3(O)CCCC3)nn2)O[C@H]1CO
inactive: outcome [1] | outcome [2] | outcome [3] | outcome [4]

C[C@@H]1CN([C@H](C)CO)C(=O)c2cc(-c3cccc(F)c3)cnc2O[C@H]1CN(C)Cc1ccccc1
inactive: outcome [1] | outcome [2] | outcome [3] | outcome [4]

C[C@@H]1CN([C@H](C)CO)C(=O)c2cc(-c3ccc(F)cc3)cnc2O[C@H]1CN(C)CC1CCCCC1
inactive: outcome [1] | outcome [2] | outcome [3] | outcome [4]

Cc1noc(C)c1S(=O)(=O)Nc1ccc2c(c1)CC(=O)N([C@@H](C)CO)C[C@H](C)[C@@H](CN(C)S(=O)(=O)c1cn(C)cn1)O2
inactive: outcome [1] | outcome [2] | outcome [3] | outcome [4]

N#Cc1ccc(C23CC4(C2)[C@H](CN(Cc2ccc(C(F)(F)F)cc2)[C@@H]4c2ccccc2)C3c2ccc(C(F)(F)F)cc2)cc1 (stereo partly specified)
inactive: outcome [1] | outcome [3] | outcome [4]

CCCN1C[C@H](C)[C@@H](OC)CN(C)C(=O)c2cc(NC(=O)c3cccc(F)c3)ccc2OC[C@@H]1C
inactive: outcome [1] | outcome [3] | outcome [4]

CCCNC(=O)C[C@@H]1CC[C@@H]2[C@H](COc3ccc(NC(=O)CCC)cc3C(=O)N2C)O1
inactive: outcome [1] | outcome [3]

C[C@@H]1CN([C@H](C)CO)S(=O)(=O)c2ccc(C#C[C@@H](C)O)cc2O[C@@H]1CN(C)Cc1ccncc1
inactive: outcome [1] | outcome [3] | outcome [4]

C[C@@H]1CN([C@@H](C)CO)C(=O)c2cc(NS(=O)(=O)c3cn(C)cn3)ccc2O[C@@H](C)CCCCO[C@@H]1CN(C)Cc1ccc(C(F)(F)F)cc1
inactive: outcome [1] | outcome [3]

COc1ccc(CN(C)C[C@H]2Oc3ccc(NC(=O)Nc4ccc(F)cc4)cc3CC(=O)N([C@@H](C)CO)C[C@@H]2C)cc1
inactive: outcome [1] | outcome [3]

O=C(NCCc1ccccc1)[C@@H]1[C@@H](CO)[C@@H]2Cn3c(cccc3=O)[C@H]1N2C(=O)C1CCC1
inactive: outcome [1] | outcome [3] | outcome [4]

COCC(=O)N(C)C[C@H]1Oc2ncc(-c3ccccc3F)cc2C(=O)N([C@@H](C)CO)C[C@H]1C
inactive: outcome [1] | outcome [3] | outcome [4]

O=C(C[C@@H]1CC[C@H]2[C@@H](COC[C@H](O)CN2Cc2ccc(Oc3ccccc3)cc2)O1)Nc1nccs1
inactive: outcome [1] | outcome [3]

Cc1noc(C)c1NC(=O)Nc1ccc2c(c1)C(=O)N([C@@H](C)CO)C[C@H](C)[C@H](CN(C)S(=O)(=O)c1ccc(Cl)cc1)O2
inactive: outcome [1] | outcome [3] | outcome [4]

Cc1noc(C)c1S(=O)(=O)Nc1ccc2c(c1)CC(=O)N([C@H](C)CO)C[C@H](C)[C@@H](CN(C)S(=O)(=O)c1cn(C)cn1)O2
inactive: outcome [1] | outcome [3] | outcome [4]

COC(=O)C1=C(C)N(Cc2ccccc2)C(=S)N[C@H]1c1ccc(Br)cc1
inactive: outcome [1] | outcome [3] | outcome [4]

C[C@@H]1CN([C@@H](C)CO)C(=O)Cc2cc(NC(=O)c3ccncc3)ccc2O[C@H]1CN(C)Cc1ccncc1
inactive: outcome [1] | outcome [3] | outcome [4]

C[C@H](CO)N1C[C@H](C)[C@H](CN(C)C(=O)Nc2cccc3ccccc23)Oc2ccc(NC(=O)Cc3ccccc3)cc2CC1=O
inactive: outcome [1] | outcome [3] | outcome [4]

C[C@@H]1CN([C@H](C)CO)C(=O)c2cc(NC(=O)Nc3cccc4ccccc34)ccc2O[C@@H]1CN(C)C(=O)Nc1ccccc1
inactive: outcome [1] | outcome [2] | outcome [3] | outcome [5] | outcome [6] | outcome [7]

COCCNC(=O)C[C@H]1C[C@@H]2c3cc(NC(=O)C4CCC4)ccc3O[C@@H]2[C@H](CO)O1
inactive: outcome [1] | outcome [3] | outcome [4]

C[C@H]1CN([C@@H](C)CO)C(=O)c2cc(NC(=O)Nc3ccc(F)cc3)ccc2O[C@@H]1CN(C)S(C)(=O)=O
inactive: outcome [1] | outcome [3]

C[C@@H]1CN([C@H](C)CO)S(=O)(=O)c2ccc(C#CC3CC3)cc2O[C@H]1CN(C)CC1CCOCC1
inactive: outcome [1] | outcome [3]

CC(C)NC(=O)N[C@H]1CC[C@@H](CCNC(=O)C2CC2)O[C@H]1CO
inactive: outcome [1] | outcome [3] | outcome [4]

CC(C)NC(=O)Nc1ccc2c(c1)C(=O)N([C@@H](C)CO)C[C@@H](C)[C@H](CN(C)C(=O)c1ccncc1)OCCCC[C@H](C)O2
inactive: outcome [1] | outcome [3] | outcome [4]

C[C@@H]1CN([C@@H](C)CO)C(=O)c2cc(NC(=O)Nc3ccccc3)ccc2O[C@@H]1CN(C)C(=O)Nc1cccc2ccccc12
inactive: outcome [1] | outcome [3]

CO[C@@H]1CN(C)C(=O)c2cc(NS(=O)(=O)c3cccc(C)c3)ccc2OC[C@@H](C)NC[C@H]1C
inactive: outcome [1] | outcome [3] | outcome [4]

C[C@H]1CN([C@@H](C)CO)C(=O)Cc2cc(NS(C)(=O)=O)ccc2O[C@@H]1CN(C)Cc1ccc(Cl)c(Cl)c1
inactive: outcome [1] | outcome [3] | outcome [4]

C[C@H](CO)N1C[C@H](C)[C@@H](CN(C)Cc2ccc(-c3ccccc3)cc2)Oc2ccc(NC(=O)Nc3ccc(C(F)(F)F)cc3)cc2C1=O
inactive: outcome [1] | outcome [3] | outcome [4]

CCCC(C)(C)C(=O)N1CCC1(C)C(=O)Nc1ccc(C)cc1 (stereo unspecified)
inactive: outcome [1] | outcome [3] | outcome [4]

C[C@@H]1CCCCO[C@@H](CN(C)C(=O)CCCN(C)C)[C@@H](C)CN([C@H](C)CO)C(=O)c2cc(NC(=O)Cc3ccccc3)ccc2O1
inactive: outcome [1] | outcome [3] | outcome [4]

CCCC(=O)Nc1ccc2c(c1)C(=O)N(C)C[C@H](OC)[C@@H](C)CN(C(=O)c1cccnc1)[C@@H](C)CO2
inactive: outcome [1] | outcome [3] | outcome [4]

O=C(NC1CCCCC1)N[C@H]1C=C[C@@H](CC(=O)N2CCOCC2)O[C@@H]1CO
inactive: outcome [1] | outcome [3] | outcome [4]

COc1cccc(-c2ccc3c(c2)[C@H]2[C@H](CCN2C(=O)Cc2ccncc2)[C@H](CO)N3C)c1
inactive: outcome [1] | outcome [3]

O=C(Cc1ccccc1)N[C@H]1C=C[C@@H](CC(=O)N2CCOCC2)O[C@@H]1CO
inactive: outcome [1] | outcome [3] | outcome [4]

COC(=O)C1=C(C)N(Cc2ccc(Br)cc2)C(=S)NC1c1ccc(F)cc1 (stereo unspecified)
inactive: outcome [1] | outcome [3]

COc1ccc(C2=Nc3ccccc3NC(=O)C2N(C(=O)c2cc3ccccc3[nH]2)c2ccccc2)cc1 (stereo unspecified)
1.31: fold change ([8]; Ring1 fold increase, at 7 µM)
1.01: Fgf4 expression fold change ([9]; Fgf4 expression, at 7 µM)
1.36: fold change ([10]; Bmi1 de-repression, at 7 µM)
inactive: outcome [1] | outcome [2] | outcome [3] | fold change ([8]; at 33 µM) 0.913 | Fgf4 expression fold change ([9]; at 33 µM) 0.976 | fold change ([10]; at 33 µM) 1.54 | cell viability change % (negative = cytotoxic) [11] 6.45% | activity change, negative = inhibition [12] -23.1% | activity change, negative = inhibition [13] -16.6%

O=C(CSc1ncnc2c1cnn2-c1ccccc1)Nc1ccc2c(c1)OCO2
inactive: outcome [1] | outcome [2] | outcome [4]

C[C@@H]1CCCCO[C@@H](CN(C)C(=O)Nc2cccc3ccccc23)[C@@H](C)CN([C@H](C)CO)C(=O)c2cc(NS(=O)(=O)c3ccccc3)ccc2O1
inactive: outcome [1] | outcome [3] | outcome [4]
